Data as given in PubChem BioAssay AID1021 (Emory University Molecular Libraries Screening Center, 2008).
Several values for one entry are separate records, joined by “and”; a condition that tells them apart may be missing. Identical values can stand only once. Hit rate of the full screen: of about 220,000 compounds, about 2,100 (0.95%) were called active. For the sample, actives were picked, then their nearest neighbours and some compounds at random. Values without a mark were called inactive.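 How the source made its calls: active means compounds that cut the binding signal by more than half at the single screening dose; inactive means the rest.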

Each molecule was assayed against Induced myeloid leukemia cell differentiation protein Mcl-1 (Homo sapiens) (UniProt Q07820) (assay: disruptors of Mcl-1 and Bid BH3 peptide – biochemical, TR-FRET, 1536-well, primary screen (AID 1021;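 further: His-tagged Mcl-1 with europium anti-His antibody binding Bid BH3 peptide; 0% = Mcl-1 plus peptide wells and 100% = peptide-only wells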)). Settings: TR-FRET Mcl-1/Bid-Dy647 peptide binding, at 21.7 µM, active compounds read high.
Chain of Induced myeloid leukemia cell differentiation protein Mcl-1 (Homo sapiens) (Q07820 whole entry, looked up): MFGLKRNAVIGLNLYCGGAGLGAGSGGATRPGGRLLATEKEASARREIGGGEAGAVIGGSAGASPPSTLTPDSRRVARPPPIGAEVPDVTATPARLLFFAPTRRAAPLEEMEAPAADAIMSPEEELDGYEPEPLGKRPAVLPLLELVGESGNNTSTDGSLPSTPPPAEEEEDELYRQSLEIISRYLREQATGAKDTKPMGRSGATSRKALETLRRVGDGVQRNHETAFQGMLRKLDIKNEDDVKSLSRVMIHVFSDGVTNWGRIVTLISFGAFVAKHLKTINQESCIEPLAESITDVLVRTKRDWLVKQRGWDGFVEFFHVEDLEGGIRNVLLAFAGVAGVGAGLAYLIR

SMILES | inhibition
O=C(Nc1ccc(Cl)cc1)N1CCc2[nH]c3ccccc3c2C1 | 83.8% (active)
CCOC(=O)c1c(NC(=S)NC(=O)c2ccco2)sc2c1CCCC2 | 61.4% (active)
COc1cc(S(=O)(=O)N(Cc2cccs2)C2CC2)ccc1-n1cnnn1 | 1.4%
CS(=O)(=O)N(CC(=O)NC1CCCC1)Cc1ccc(F)cc1 | -0.58%
Cc1ccc(-c2cc(C(=O)NN)n[nH]2)o1 | -33.4%
CCS(=O)(=O)c1ccc2oc(SCC(=O)N3c4ccccc4CC3C)nc2c1 (centres undefined) | -1.51%
CCOC(=O)C1CCCN(C(=O)COc2ccc(N(C)S(=O)(=O)c3ccc(C)cc3)cc2)C1 (centres undefined) | -9.64%
N#CCCCn1c(O)c(N=NC(=O)C(O)c2ccccc2)c2ccccc21 (centres undefined) | -13.3%
CCN(CC)c1ccc(S(=O)(=O)N2CCOCC2)cc1NC(=O)CSc1cccc[n+]1[O-] | -69%
Cn1c(SCc2nc3ccccc3s2)nnc1-c1ccc2c(c1)OCO2 | 85.9% (active)
Cc1cc(F)ccc1NC(=O)C(C)n1c2ccccc2c2nc(=O)cc(C)n21 (centres undefined) | -4.95%
OCC1(Cc2ccccc2C(F)(F)F)CCN(Cc2cccc3cnccc23)CC1 | -14.6%
COC(=O)c1c(NC(=O)c2c(Cl)cnn2C)sc(C)c1C | -24%
Cc1c(C=O)c2ccccc2n1CC(=O)O | -7.49%
O=C(NCCCn1ccnc1)C(=O)NCC1OCCN1S(=O)(=O)c1cc(F)ccc1F (centres undefined) | -20.9%
O=C(O)CCn1cc(/C=C/C(=O)c2ccc(Cl)cc2)c(-c2cccc(Br)c2)n1 | 69.2% (active)
Cc1nn(-c2ccccc2)c2c1C(c1cccc([N+](=O)[O-])c1)N(c1ccccc1)C(=O)N2 (centres undefined) | -12.3%
CN(C)CCCO/N=C(\c1ccccc1)c1ccncc1 | 54.2% (active)
O=C(CN1CCOCC1)N/N=C/c1ccc(-c2ccc(Br)cc2)o1 | -11.9%
Cc1ccc(NC(=O)c2nc[nH]c2C(=O)N[C@@H](CCCCNC(=O)OC(C)(C)C)C(=O)OC(C)(C)C)cc1 | -46.2%
COC(=O)NNC1=CC(=O)CC(C)(C)C1 | -13.6%

SMILES | inhibition
COc1cccc(NC(=O)CN(C)C(C)C(=O)Nc2ccc(C#N)cc2)c1 (centres undefined) | -15.1%
COc1ccc(N2C(=O)C3CCCN3C2c2cc(OC)c(OC)cc2OC)cc1 (centres undefined) | -12.4%
Nc1c(Cl)cc(S(N)(=O)=O)cc1S(N)(=O)=O | -8.81%
Cc1ccccc1-c1nnc(SCC(=O)NCc2ccc3c(c2)OCO3)n1C | -9.98%
Cc1ccc(C2C3=C(Nc4[nH]n(-c5ccccc5)c(=O)c42)c2ccccc2C3=O)cc1 (centres undefined) | 84.6% (active)
Cc1ccc(N=Nc2c(C)[nH]n(-c3ccccc3)c2=O)cc1 | -11.4%
O=[N+]([O-])c1cccc(Nc2c3ccccc3nc3ccccc23)c1 | -10.4%
COCCN(CCOC)c1nc(N)c2c(N)nc3c(c2c1C#N)CC(=O)N3Cc1ccc(Cl)cc1 | 54.2% (active)
Nc1nnnn1CC(=O)N/N=C/c1ccc(-c2cccc(Cl)c2)o1 | -8.79%
Cc1ccc(-c2csc3nnc(SCC(=O)NCc4ccco4)n23)cc1 | -17.3%
O=S(=O)(Nc1n[nH]c(C(F)(F)F)n1)c1ccccc1 | -11.3%
O=C(Cn1nnc(-c2ccccc2)n1)NCc1ccccc1 | -1.82%
O=C(CSc1nc2ccccc2o1)N/N=C/c1ccccc1C(=O)O | -19.1%
CCOC(=O)Nc1ccc2c(c1)N(C(=O)CCN1CCN(CCO)CC1)c1ccccc1CC2 | 51.3% (active)
O=[N+]([O-])c1cc(Cl)cc(/C=N/NC(=S)Nc2cc(S(=O)(=O)N3CCOCC3)ccc2Cl)c1O | 91.1% (active)
CC(=O)Nc1cc(C(=O)O)ccc1S(=O)(=O)c1ccc(Cl)cc1 | 83% (active)
COc1cc(OC)cc(C(=O)Nc2ccc(S(=O)(=O)Nc3cc(C)on3)cc2)c1 | -2.64%
Clc1ccccc1CSc1nnc(-c2ccco2)c(-c2ccco2)n1 | 99.3% (active)
O=c1c2[nH]c3ccc(Cl)cc3c2ncn1Cc1ccccn1 | 10.2%
CCCCc1nnc(NC(=O)CSc2nc(N)cc(=O)[nH]2)s1 | -5.95%
COc1ccccc1NC(=O)CSc1nc2sc(C)c(C)c2c(=O)n1Cc1ccco1 | -24.2%

SMILES | inhibition
C=CCSC(CC)(CC)C(N)=O | -11%
CC1=CC=CN2C1=NC(=O)CC2(C)C(=O)N(CC(=O)NC1CCCC1)c1ccccc1C (centres undefined) | 50.7% (active)
O=C1[C@@H]2C(c3cccnc3)=NO[C@@H]2C(=O)N1c1ccc(Cl)cc1Cl | -19.8%
O=C(O)/C=C/c1cn(Cc2ccccc2)nc1-c1cccs1 | -0.35%
COc1cccc(/C=N\NC(=O)C2=NNC(=O)C2C)c1O (centres undefined) | -128%
COc1cccc(-c2nnc(SCCOc3ccc4c(C)cc(=O)oc4c3)o2)c1 | -1.18%
CN(C)c1ccc(Nc2c3c4c(cccc4n(C)c2=O)C(=O)c2ccccc2-3)cc1 | 59.4% (active)
Cc1ccc(NC(=S)N2CCN(c3ncccn3)CC2)cc1C | 92.2% (active)
O=C(O/N=C(/c1ccccc1)c1ccncc1)c1ccccc1[N+](=O)[O-] | -11.8%
CC(=O)Nc1cccc(/C(C)=N/NC(=O)c2ccccc2Cl)c1 | -9.47%
O=C(O)CSCC(=O)Nc1cccc(C(F)(F)F)c1 | -0.04%
CC(C)n1c(=S)[nH]c2cc(C(F)(F)F)ccc21 | -33.7%
CCN(CC)CCCN=C(N)N | -18.1%
CCCC/S(C)=N/S(=O)(=O)c1ccc(C)cc1 (centres undefined) | 4.25%
CN=c1scc(-c2cc(OC)ccc2OC)n1/N=C/c1c(C)[nH]c2ccccc12 | 39.1%
O=S(=O)(c1cccc(-c2nnc3n2CCCCC3)c1)N1CCOCC1 | -26.9%
O=S(=O)(c1ccccc1)N(CC(O)CN1CCCCC1)c1ccccc1 (centres undefined) | -28.8%
CS(=O)(=O)c1ccc2nc(NC(=O)CN3CCCCCC3)sc2c1 | 55.1% (active)
COc1cccc(NC(=O)C2c3cc(OC)c(OC)cc3C(=O)N(C)C2c2cccnc2)c1 (centres undefined) | 84.2% (active)
Cc1cc(C)c(C2C3=C(Nc4c2c(C)nn4-c2ccccn2)c2ccccc2C3=O)c(C)c1 (centres undefined) | -27.1%
CCn1c(COc2ccccc2)nnc1SCC(=O)NCc1ccco1 | -25.4%

SMILES | inhibition
CCN1C(=O)/C(=C2/Sc3ccccc3N2CCCS(=O)(=O)O)SC1=S | -30.2% and -29.9%
COc1ccccc1-n1cn[nH]c1=S | -143%
CCOC(=O)c1ccc(COC(=O)c2cc(=O)[nH]c3ccccc23)o1 | -9.7%
Cc1cccc(NC(=O)c2cc(N3C(=O)CCC3=O)ccc2Cl)n1 | 69.1% (active)
O=C(OCc1nc2ccccc2[nH]1)C1CCCCC1 | -17.4%
O=C(CS(=O)(=O)c1ccc(C(F)(F)F)cn1)NNC(=O)c1ccccc1 | -2.12%
CCO[C@@H]1OC(C(=O)NCc2nc3ccccc3[nH]2)=C[C@H](C2CCCCC2)[C@H]1CCCO | 5.02%
Cn1nccc1NC(=O)Nc1ccc(OC(F)(F)F)cc1 | -8.69%
O=C(O)CC1(CC(=O)Nc2cccc(C(F)(F)F)c2)CCCC1 | -7.96%
COc1ccc(N2C(=O)C3CCCN3C2c2cccc(OC)c2)cc1 (centres undefined) | -26.8%
O=C(C1CCCO1)N(c1ccc(F)cc1)C1C=CS(=O)(=O)C1 (centres undefined) | -15.9%
Clc1ccc(C[n+]2cc(-c3ccc(Cl)cc3)n3c2CCC3)cc1 | -1.66%
COC(=O)[C@H](CC(C)C)NC(=O)N1CCCCC1C (some centres undefined) | -3.65%
CS(=O)(=O)c1ccc2nc(NC(=O)C3CCCCC3)sc2c1 | -11%
O=[N+]([O-])C(=c1ccc2c(c1)N1C3=C(CCCC3)CC3CCCCC31N=2)[N+](=O)[O-] (centres undefined) | 78.9% (active)
O=C(NNC1=C(C(=O)C(F)(F)F)CCC1)c1ccncc1 | -42.6%
O=C(C(NS(=O)(=O)c1cccc2nsnc12)c1ccccc1)N1CCN(c2ccccc2)CC1 (centres undefined) | -29.6%
Cc1ccc(C(CC(=O)O)Nc2nc(N3CCCCC3)nc(N3CCCCC3)n2)cc1 (centres undefined) | 50.7% (active)
COC(=O)c1c(C(=O)OC)c2n(c1C)CCS2 | -18.6%
O=C(Nc1ccc(Br)cn1)C1CCN(S(=O)(=O)c2cccs2)CC1 | -17.8%
CCOC(=O)N/N=C1\CC(C)S(=O)(=O)c2ccc(Cl)cc21 (centres undefined) | -6.47%
